Test results taken from PubChem BioAssay.
A number with no mark means an inactive call. Activity calls are given as the source filed them.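 The calls were made as follows: active = z-score of at least 1.8 in each of two replicates, scored against plate mean and spread of sample wells; inactive = the rest.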

Experiment: viability rescue of complex I mutant cybrids, primary screen, cell-based, galactose medium, ATP luminescence (AID 1645843);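 also: positive z means more ATP and so rescue of galactose-driven cybrid death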
Details: complex I mutant cybrid cells, 72 h, stronger effect = higher value

Row | Structure (SMILES) | z-score
1 | O=C(c1ccc(OC2(C(=O)O)CCSCC2)cc1)N1CCOCC1 | -0.515
2 | COc1cccc(CN2CCN(c3ccc4cccc(OC)c4n3)CC2)c1 | -0.86
3 | Cc1cc(C)n(CC(C)n2cnc3cccc(C)c3c2=O)n1 (stereo not given) | 0.34
4 | CCC1(CC)CC1C(=O)N1CCC(n2cc(C3(O)CCCC3)nn2)CC1 (stereo not given) | -0.565
5 | Cc1cc(C)c(CNC(C)CCCC(C)(C)O)c(C)c1CO (stereo not given) | 0.19
6 | O=C(C1CCCCCC1)N1CCC(Cn2cc(CCO)nn2)CC1 | -0.51
7 | CCCCCC(=O)N1CCC(n2cc(C3CCCC3)nn2)CC1 | 0.965
8 | CC(C)(C)CN1CCN(CC2CC2)C(CCO)C1 (stereo not given) | 0.35
9 | Cc1cccc2c(C(=O)N(C)C(C)C)cc(-c3cnn(C(C)(C)C)c3)nc12 | 1.41
10 | CCn1cc(-c2cc(C(=O)N3CCCCCC3)c3ccc(C)c(C)c3n2)cn1 | 1.92 (active)
11 | CN(CC1COc2ccccc2O1)C(=O)Nc1nncs1 (stereo not given) | -0.295
12 | O=C(Nc1ccc2nccnc2c1)c1csc(Cc2ccccc2)n1 | -1.07
13 | CCN(CC)C(CNCc1ccc(OC)c(F)c1)c1ccco1 (stereo not given) | -0.84
14 | CCCCCNC(=O)N1CCC2(CC1)Nc1ccccc1N(CC1CC1)C2=O | 0.705
15 | COc1ccc2c(c1)C=C(CNc1cccnc1)CO2 | 0.615
16 | CC(C)c1nc(Cn2cnc3sc4c(c3c2=O)CCCC4)cs1 | 1.35
17 | c1ccc(Cn2ccnc2CNc2ncnc3nc[nH]c23)cc1 | -0.435
18 | CC(=O)N[C@@H](CC(C)C)C(=O)N1CCC(n2cc(C(C)(C)N)nn2)CC1 | -0.505
19 | COc1cccc(C(=O)N2CCC(n3cc(-c4ccccn4)nn3)CC2)c1 | 0.785
20 | CC(C)=CCC/C(C)=C/CNCCCc1ccncc1 | -0.52

Row | Structure (SMILES) | z-score
21 | O=C1NCCN(C(=O)c2ccc(Cl)c(F)c2)C1Cc1ccccc1 (stereo not given) | -0.565
22 | CC(Cc1cccnc1)n1cnc2sc3c(c2c1=O)CCCCC3 (stereo not given) | 0.91
23 | O=C(CCn1cnnn1)N1CCc2[nH]nc(-c3ccc4c(c3)OCO4)c2C1 | 0.465
24 | CC(Oc1ccc2c(c1)OCO2)C(=O)N(Cc1nccn1C)C(C)C (stereo not given) | -0.22
25 | Cc1nn(C)cc1-c1ccnc(N2CCCC(c3nc4c(C)cccc4[nH]3)C2)n1 (stereo not given) | -1.2
26 | CC(C)Cc1cn(C2CCN(C(=O)C3CCCCCC3)CC2)nn1 | -0.435
27 | CC(CCCC(C)(C)O)CCNC(C1CC1)C1CC1 (stereo not given) | -0.515
28 | O=C1NCCN(C(=O)c2ccc(F)c(F)c2)C1Cc1ccccc1 (stereo not given) | -0.495
29 | CCc1nc(C)ccc1OCC(=O)N1CCc2[nH]nc(C3CC3)c2C1 | -0.685
30 | CCC(CC)(CCC#N)CNCC1(N2CCOCC2)CCCC1 | -0.575
31 | CCCCc1cc(=O)[nH]c(-c2ccc(CN3CCC(F)(F)CC3)cc2)n1 | 0.255
32 | CCN(CC)C(=O)c1cc(-c2cnc(C(C)C)nc2)nc2c(C)cccc12 | -1.09
33 | O=C(C1CCCCCC1)N1CCC(Cn2cc(CCCO)nn2)CC1 | -0.325
34 | Clc1ccc(C(Cn2ccnc2)OCc2csc3c(Cl)cccc23)c(Cl)c1 (stereo not given) | 0.155
35 | CC(C)c1cc(C(=O)N2CCCC(c3ccccc3)C2)on1 (stereo not given) | -0.55
36 | Cc1c(C(F)(F)F)nc(-c2ccc(CN(C)Cc3ccccn3)cc2)[nH]c1=O | -0.485
37 | Cn1ncc(NC(=O)Cn2ccc(-c3ccccc3C(F)(F)F)n2)n1 | 1.12
38 | Cc1sc2ncnc(N3CCC(Cn4cc(C(C)(C)N)nn4)CC3)c2c1C | -0.55
39 | O=C(Nc1n[nH]c(-c2ccco2)n1)N1CCc2c([nH]c3ccccc23)C1 | -0.135
40 | COc1ccc(OC)c(-c2ncnc3sc(C)c(C)c23)c1 | 0.645
